Laboratory results published in PubChem BioAssay AID589 (National Center for Advancing Translational Sciences (NCATS), 2007).
In all, about 59,000 compounds went through this assay and about 6,200 (11%) were called active. About 9% were inconclusive and are not listed. Cut-off read from the data, not from the text of the source: active = max dye-equivalent concentration above about 10 nM; inconclusive = mostly about 1.1 nM to 9.6 nM; inactive = weaker than that. The entries come from a sample that favours actives as a whole. A structure can be active in one record and inactive in another.

assay: qHTS Assay for Spectroscopic Profiling in 4-MU Spectral Region; conditions: compound autofluorescence, 340/450 nm, 4-MU equivalents; stronger effect = higher value
Procedure, shortened: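 Compounds in 100 mM Tris, pH 8.0, sat 15 min at room temperature before fluorescence was read at 340 nm excitation/450 nm emission; a per-plate six-point 4-MU standard curve converted signals to dye-equivalent concentration at each compound concentration.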

Structure (SMILES)	max dye-equivalent concentration	outcome
COc1ccccc1-c1cc(C(=O)NCCCn2ccnc2)no1	inactive	–
CCN(Cc1ccncc1)C(=O)[C@@H](CO)c1ccccc1	inactive	–
CC[C@@H]1Cc2cc(O)ccc2C2=C1c1ccc(O)cc1C[C@H]2CC	270 nM (active)	–
O=C(NCCCNC(=O)NC1CCCCC1)NC1CCCCC1	inactive	–
CCn1c(Cc2ccccc2)nnc1SCc1nc2ccccc2c(=O)[nH]1	inactive	–
CCC(CC)C(=O)Nc1cccc(C(=O)N2CCCC2)c1	inactive	–
Cc1cc2c(cc1C)NC(c1ccccn1)C1=C(CC(C)(C)CC1=O)N2 (centres undefined)	inactive	–
CCCOc1ccc(/C(O)=C2/C(=O)C(=O)N(CCN(C)C)C2c2ccc(OC)c(OC)c2)cc1 (centres undefined)	inactive	–
CNCC[C@H](Oc1ccc(C(F)(F)F)cc1)c1ccccc1	13 nM (active)	inactive
C[C@@H](N)[C@@H](C)Cc1ccccc1	inactive	–
COc1ccc2[nH]cc(CCNc3ncnc4ccc(-c5ccccc5CN(C)C)cc34)c2c1	inactive	–
O=C(NCc1ccccn1)c1cnc2sccn2c1=O	inactive	–
COc1ccccc1NC(=O)C1=C(C)Nc2nnnn2C1c1cccc(Br)c1 (centres undefined)	inactive	–
CC(=O)c1cccc(S(=O)(=O)N2CCC(n3nnc4cc(F)ccc43)CC2)c1	inactive	–
CC1CN(C(=O)CN2C(=O)NC(C)(c3ccccc3)C2=O)CC(C)O1 (centres undefined)	inactive	–
Nc1nonc1-c1nc2ccccc2n1Cc1ccc(F)cc1	inactive	–
O=C(O)c1cscn1	inactive	–
O=C(N1CCOCC1)N(Cc1ccccc1)c1ccccn1	inactive	–
CCC(C(=O)NC1CCCC1)N(C(=O)c1snc(C(N)=O)c1N)c1ccc2c(c1)OCCO2 (centres undefined)	inactive	–
Cc1nc(NCCN)c(C#N)c2c1COC(C)(C)C2	13 nM (active)	–
S=c1[nH]nc(SCc2ccccc2Cl)c2[nH]cnc12	inactive	–
O=C(Cn1[nH]c(=O)c2ccccc2c1=O)Nc1cccc(-c2nnc3n2CCCCC3)c1	inactive	–
O=c1cc(CO)oc(CN2CCC(Cc3ccccc3)CC2)c1O	inactive	–
CCn1ccnc1C[C@@H]1COc2ccccc2O1	inactive	–
O=C(CN(Cc1ccccc1)C(=O)c1ccc2c(c1)OCCO2)NCc1ccc2c(c1)OCO2	inactive	–
COC(=O)N1CCC2(CCCN(Cc3ccccc3OC)C2)CC1	inactive	–
CC(C)(C)OC(=O)c1c(N)n(CCCN2CCCC2=O)c2nc3ccccc3nc12	6400 nM (active)	–
O=c1c(-c2cccs2)nc2cnc(Oc3ccccc3)nc2n1-c1ccccc1	18 nM (active)	–
